According to PubChem BioAssay (Tox21):
Records with an inconclusive call do not appear. Where a structure was tested more than once in an assay, its records may differ in their call. The source made the active and inactive calls. Unless noted, calls follow the shape of the full dose curve.

What was measured:
[1] = Nuclear factor erythroid 2-related factor 2/antioxidant responsive element (Nrf2/ARE) small molecule agonists: qHTS cell viability counter screen in human keratinocytes (AID 1919968; active = well fitted cell-killing curve with a large enough effect in the repeat runs; also: nearly all actives have a fitted effect of over 55% in size; also: potency is read from the fitted curve at half-maximal effect)
Method in brief: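 Viability counter-screen: KeratinoSens reporter cells, DMSO-delivered compounds, 23 h at 37 C, CellTiter-Fluor fluorescence.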

[2] = Nuclear factor erythroid 2-related factor 2/antioxidant responsive element (Nrf2/ARE) small molecule agonists: luciferase reporter gene qHTS assay in human keratinocytes (AID 1919969); also: nearly all actives have a fitted effect of over 35% in size; also: potency is read from the fitted curve at half-maximal effect
[3] = target: Gonadotropin-releasing hormone receptor (Homo sapiens) (UniProt P30968); test: Human gonadotropin-releasing hormone receptor (GnRHR) small molecule agonists, calcium flux assay in GnRHR-HEK293 cells (AID 1920063); also: nearly all actives have a fitted effect of over 35% in size
Sequence of Gonadotropin-releasing hormone receptor (Homo sapiens) (P30968 whole entry, looked up): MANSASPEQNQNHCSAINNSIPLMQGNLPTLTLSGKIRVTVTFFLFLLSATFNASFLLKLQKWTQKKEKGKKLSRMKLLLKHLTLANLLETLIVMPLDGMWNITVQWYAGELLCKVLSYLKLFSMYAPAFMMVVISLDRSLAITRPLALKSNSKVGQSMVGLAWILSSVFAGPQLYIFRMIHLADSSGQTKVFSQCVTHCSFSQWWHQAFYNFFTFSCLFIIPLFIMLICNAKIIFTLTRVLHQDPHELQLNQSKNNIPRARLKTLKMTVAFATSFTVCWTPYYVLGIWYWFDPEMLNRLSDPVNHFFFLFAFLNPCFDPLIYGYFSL
Method in brief: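 Tox21-format agonist screen using human GnRHR-expressing HEK293 cells and a fluorescent calcium dye; kinetic 3-min fluorescence reading after compound addition, 15-point concentration series run in triplicate.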

[4] = p53 small molecule agonists, cell-based qHTS assay with human liver microsomes (AID 1963577);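 also: p53 response element beta-lactamase reporter cells with liver microsomes plus NADPH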
Method in brief: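 16 h, 37 C exposure of p53RE-bla cells to compounds with human liver microsomes and NADPH (0.5 mg/mL final each); detection via LiveBLAzer mixture, 2 h dark at room temperature.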

[5] = p53 small molecule agonists, cell-based qHTS assay with rat liver microsomes (AID 1963578)
Method in brief: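 With rat liver microsomes and NADPH present (0.5 mg/mL final each), p53RE-bla cells are treated with compound for 16 h at 37 C. LiveBLAzer detection mixture is then applied for 2 h at room temperature in the dark.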

[6] = p53 small molecule agonists, cell-based qHTS assay with human liver microsomes: qHTS cell viability counter screen (AID 1963579); also: nearly all actives have a fitted effect of over 45% in size
Method in brief: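 In this multiplexed counter screen, the reporter plates were subsequently treated with CellTiter-Glo so that cell viability, reflected by luminescence, could be recorded for p53RE-bla cells dosed 16 h with compounds under microsomal activation (HLM and NADPH).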

[7] = p53 small molecule agonists, cell-based qHTS assay with rat liver microsomes: qHTS cell viability counter screen (AID 1963580); also: nearly all actives have a fitted effect of over 45% in size
Method in brief: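 In HCT-116 cells carrying a p53 response element-bla reporter, compounds were metabolically activated in situ by rat liver microsomes with NADPH over 16 h. Cell ATP content then served as the cytotoxicity measure.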

[8] = p53 small molecule agonists, cell-based qHTS assay: qHTS cell viability counter screen (AID 1963581); also: nearly all actives have a fitted effect of over 45% in size
Method in brief: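 Compounds are pinned onto HCT-116 p53RE-bla cells and left 16 h at 37 C. Following the reporter FRET read, ATP is quantified by CellTiter-Glo luminescence after 30 min at room temperature.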

[9] = p53 small molecule agonists, cell-based qHTS assay (AID 1963582; active = well fitted activation curve with a large enough effect in the signal ratio in the repeat runs, not every such curve was filed as active; the % refers to the signal ratio)
Method in brief: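 Agonist activity was scored from beta-lactamase FRET fluorescence in p53RE-bla cells treated 16 h at 37 C with compounds in DMSO, substrate incubation being 2 h at room temperature.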

[10] = target: 5-hydroxytryptamine receptor 2A (Homo sapiens) (UniProt P28223); test: 5-hydroxytryptamine receptor 2A (HTR2A) small molecule antagonists, cell-based qHTS assay (AID 1963586); also: nearly all actives have a fitted effect of over 45% in size
Sequence of 5-hydroxytryptamine receptor 2A (Homo sapiens) (P28223 whole entry, looked up): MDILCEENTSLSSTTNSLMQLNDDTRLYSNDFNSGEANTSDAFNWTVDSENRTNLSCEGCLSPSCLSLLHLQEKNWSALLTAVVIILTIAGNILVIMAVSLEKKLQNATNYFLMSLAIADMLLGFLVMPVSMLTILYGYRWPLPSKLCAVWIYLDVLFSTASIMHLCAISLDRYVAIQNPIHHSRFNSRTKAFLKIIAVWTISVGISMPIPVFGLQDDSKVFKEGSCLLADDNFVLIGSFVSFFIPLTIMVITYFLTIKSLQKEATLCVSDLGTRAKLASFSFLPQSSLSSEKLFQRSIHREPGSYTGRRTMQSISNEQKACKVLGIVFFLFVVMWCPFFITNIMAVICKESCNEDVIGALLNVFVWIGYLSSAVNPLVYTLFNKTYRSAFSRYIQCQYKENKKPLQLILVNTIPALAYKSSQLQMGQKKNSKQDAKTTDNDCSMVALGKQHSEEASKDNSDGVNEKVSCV
Method in brief: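 Antagonist-mode intracellular calcium assay: DOI (4 nM) added after 5 min compound pre-incubation at room temperature to dye-loaded HTR2A-CHO cells. Fluorescence followed for 3 min, sampled every second.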

[11] = target: 5-hydroxytryptamine receptor 2A (Homo sapiens) (UniProt P28223); test: 5-hydroxytryptamine receptor 2A (HTR2A) small molecule agonists, cell-based qHTS assay (AID 1963587); also: nearly all actives have a fitted effect of over 30% in size
Method in brief: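 HTR2A-CHO cells, plated 18 h at 37 C/5% CO2, dye-loaded 1 h at 37 C; compounds in DMSO added by pin tool (agonist mode). Intracellular calcium flux read as kinetic fluorescence on FDSS over 2 min at 1 s intervals.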

[12] = target: Muscarinic acetylcholine receptor M1 (Homo sapiens) (UniProt P11229); test: Cholinergic receptor muscarinic 1 (CHRM1) small molecule antagonists, cell-based qHTS assay (AID 1963588); also: nearly all actives have a fitted effect of over 40% in size; also: potency is read from the fitted curve at half-maximal effect
Sequence of Muscarinic acetylcholine receptor M1 (Homo sapiens) (P11229 whole entry, looked up): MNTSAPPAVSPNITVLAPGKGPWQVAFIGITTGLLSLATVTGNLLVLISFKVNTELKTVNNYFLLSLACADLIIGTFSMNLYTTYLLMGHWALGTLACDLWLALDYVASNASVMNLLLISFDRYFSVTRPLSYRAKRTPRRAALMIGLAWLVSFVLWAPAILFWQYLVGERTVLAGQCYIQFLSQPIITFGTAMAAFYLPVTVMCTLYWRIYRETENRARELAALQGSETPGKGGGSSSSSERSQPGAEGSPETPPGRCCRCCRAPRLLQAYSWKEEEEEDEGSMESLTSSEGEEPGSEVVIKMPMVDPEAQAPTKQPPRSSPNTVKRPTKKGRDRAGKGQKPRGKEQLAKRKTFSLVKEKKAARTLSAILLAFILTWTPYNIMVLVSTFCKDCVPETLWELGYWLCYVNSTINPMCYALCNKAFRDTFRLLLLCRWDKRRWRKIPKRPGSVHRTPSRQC
Method in brief: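 CHRM1-CHO calcium-flux assay, antagonist mode. Cells were seeded 18 h, dye-loaded 1 h at 37 C and given compound for 5 min at RT, then acetylcholine was added at 50nM. FDSS fluorescence was read 3 min; 15 concentrations, three runs.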

[13] = target: Muscarinic acetylcholine receptor M1 (Homo sapiens) (UniProt P11229); test: Cholinergic receptor muscarinic 1 (CHRM1) small molecule agonists, cell-based qHTS assay (AID 1963589); also: nearly all actives have a fitted effect of over 35% in size
Method in brief: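 Stable CHRM1-CHO cells (human receptor) were incubated 18 h, dye-loaded for 1 h at 37 C and exposed to test compounds for agonist activity, with calcium-dependent fluorescence followed kinetically.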

[14] = cAMP Responsive Elements (CRE) small molecule agonists, cell-based qHTS assay (AID 1963590)
Method in brief: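 FRET-based beta-lactamase readout (LiveBLAzer B/G, 2 h RT) quantified CRE activation in HEK 293T CRE-bla cells after 3 h treatment with DMSO-dissolved compounds.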

[15] = cAMP Responsive Elements (CRE) small molecule antagonists, cell-based qHTS assay (AID 1963591; active = well fitted inhibition curve with a large enough effect in the signal ratio in the repeat runs, not every such curve was filed as active; the % refers to the signal ratio)
Method in brief: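 qHTS in CRE-bla HEK 293T cells: compound in DMSO, then 0.25 uM NKH477 (final), 3 h at 37 °C/5% CO2; beta-lactamase FRET read-out after 2 h substrate incubation.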

[16] = target: Beta-2 adrenergic receptor (Homo sapiens) (UniProt P07550); test: Adrenergic beta2 receptor (ADRB2) small molecule antagonists, cell-based qHTS assay (AID 1963592); also: series mostly up to about 92 µM; nearly all actives have a fitted effect of over 50% in size
Sequence of Beta-2 adrenergic receptor (Homo sapiens) (P07550 whole entry, looked up): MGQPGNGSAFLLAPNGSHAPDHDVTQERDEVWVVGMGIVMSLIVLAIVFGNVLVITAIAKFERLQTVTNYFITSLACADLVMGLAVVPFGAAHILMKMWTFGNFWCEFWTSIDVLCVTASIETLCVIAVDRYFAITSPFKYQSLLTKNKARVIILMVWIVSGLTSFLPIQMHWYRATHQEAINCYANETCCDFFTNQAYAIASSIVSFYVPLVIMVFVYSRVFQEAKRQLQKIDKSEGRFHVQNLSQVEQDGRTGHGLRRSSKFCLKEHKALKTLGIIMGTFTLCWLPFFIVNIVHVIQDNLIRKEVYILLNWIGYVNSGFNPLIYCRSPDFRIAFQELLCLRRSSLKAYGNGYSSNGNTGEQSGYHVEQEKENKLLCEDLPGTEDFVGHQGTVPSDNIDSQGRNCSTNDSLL
Method in brief: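 Cells (CHO, stable ADRB2 overexpression) incubated 18-20hr at 37C; compounds added from DMSO; agonist mix (1nM isoproterenol, 100uM IBMX, 25uM Ro-20-1724) added; 0.5hr RT; d2-cAMP and anti-cAMP-cryptate added; 1hr RT; 665/615 nm read.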

[17] = target: Beta-2 adrenergic receptor (Homo sapiens) (UniProt P07550); test: Adrenergic beta2 receptor (ADRB2) small molecule agonists, cell-based qHTS assay (AID 1963593);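 also: CHO cells stably overexpressing human ADRB2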
Method in brief: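 CHO cells stably over-expressing ADRB2 were plated overnight at 37C, then dosed with compounds plus a stimulation mix containing 100uM IBMX and 25uM Ro-20-1724 for 0.5hr at room temperature. cAMP was measured by HTRF competition, 1hr.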

[18] = target: D(2) dopamine receptor (Homo sapiens) (UniProt P14416); test: Dopamine D2 receptor (DRD2) small molecule agonists, cell-based qHTS assay (AID 1963594); also: nearly all actives have a fitted effect of over 35% in size
Sequence of D(2) dopamine receptor (Homo sapiens) (P14416 whole entry, looked up): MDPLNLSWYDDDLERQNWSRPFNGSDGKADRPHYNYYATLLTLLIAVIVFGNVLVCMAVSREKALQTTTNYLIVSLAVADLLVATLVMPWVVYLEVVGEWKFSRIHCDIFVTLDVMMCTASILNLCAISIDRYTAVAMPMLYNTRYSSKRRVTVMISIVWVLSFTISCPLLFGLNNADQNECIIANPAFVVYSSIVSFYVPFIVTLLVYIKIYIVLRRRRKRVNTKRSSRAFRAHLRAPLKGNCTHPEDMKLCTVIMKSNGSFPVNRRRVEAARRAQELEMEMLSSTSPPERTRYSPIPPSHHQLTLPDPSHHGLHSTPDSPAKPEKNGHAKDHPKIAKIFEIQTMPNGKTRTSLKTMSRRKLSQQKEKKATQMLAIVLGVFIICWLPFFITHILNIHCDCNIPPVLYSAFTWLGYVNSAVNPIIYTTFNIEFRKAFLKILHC
Method in brief: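 HEK293 cells stably expressing DRD2 were cultured 24 h at 37 C, then given Ro20-1724 (0.1 mM final) and compounds for 10 min at room temperature. NKH477 (200nM) was then added for 30 min. cAMP was read by HTRF.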

[19] = target: D(2) dopamine receptor (Homo sapiens) (UniProt P14416); test: Dopamine D2 receptor (DRD2) small molecule antagonists, cell-based qHTS assay (AID 1963595; active = well fitted inhibition curve with a large enough effect in the signal ratio in the repeat runs, with a control signal flat; the % refers to the signal ratio)
Method in brief: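 HEK293 cells stably expressing DRD2 were preincubated with 0.1 mM Ro20-1724, then with compound for 10 min at room temperature. Cells were stimulated with 200 nM NKH477 plus 12 nM quinpirole for 30 min, and cAMP was read by HTRF.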

[20] = G protein-coupled receptor (GPCR) small molecule agonists, calcium flux assay: HEK293 wild type cell line counter screen (AID 1920065)
Method in brief: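 In this agonist-mode screen, ATP is the positive control and DMSO the vehicle. Cells grow 18 h before a 1 h dye incubation at 37 C; signal is taken at Ex/Em 480/540 over 3 min.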

Measured: Potency

CCN(CC)CC(=O)OCC(=O)[C@@]1(O)CC[C@H]2[C@@H]3CCC4=CC(=O)CC[C@]4(C)[C@H]3[C@@H](O)C[C@@]21C
not listed: [20]
inactive: all other assays above

CC[C@H](C)[C@@H](C(=O)O)n1sc2ccccc2c1=O
active: [2] 54.5 µM
not listed: [17] | [19] | [20]
inactive: all other assays above

COC(=O)C1=C(C)NC(C)=C(C(=O)OCCN(C)Cc2ccccc2)C1c1cccc([N+](=O)[O-])c1 (stereo not given)
active: [1] 30.5 µM
1.32 µM (active) and inactive: [12]
inactive: [2] | [3] | [20] | [8] | [10] | [11] | [15] | [16] | [18]

O=C(O)c1cccc(C[C@@H]2COc3ccc(OCc4nc5cc(F)ccc5s4)cc3[C@@H]2O)c1
not listed: [18] | [20]
inactive: all other assays above
